USP17 inh: inhibitors of human USP17 deubiquitinase; A8MUK1; purified USP17, Ub-rhodamine cleavage fluorescence, 3 h; inhibition, % at 50 µM; 47,000 tested, 6.5% active; AID 1645855
USP10 inh: blocks human USP10 ubiquitin-rhodamine cleavage; purified USP10, Ub-rhodamine fluorescence, 60 min; inhibition, % at 20 µM; 47,000 tested, 1.1% active; Q14694
USP8 inh: inhibitors of human USP8 deubiquitinase | purified USP8, Ub-rhodamine cleavage fluorescence, 30 min | inhibition, % at 20 µM | 47,000 tested, 4.2% active | AID 1645853
USP7 block: blocks human USP7 ubiquitin-rhodamine cleavage; 47,000 tested, 0.3% active; inhibition, % at 20 µM; AID 1645854; purified USP7, Ub-rhodamine cleavage fluorescence; Q93009
USP28 inh: human USP28 deubiquitinase inhibition; purified USP28, Ub-rhodamine cleavage fluorescence, 30 min; 47,000 tested, 3% active; inhibition, % at 25 µM; Q96RU2
Target sequence (Q96RU2 whole entry, looked up): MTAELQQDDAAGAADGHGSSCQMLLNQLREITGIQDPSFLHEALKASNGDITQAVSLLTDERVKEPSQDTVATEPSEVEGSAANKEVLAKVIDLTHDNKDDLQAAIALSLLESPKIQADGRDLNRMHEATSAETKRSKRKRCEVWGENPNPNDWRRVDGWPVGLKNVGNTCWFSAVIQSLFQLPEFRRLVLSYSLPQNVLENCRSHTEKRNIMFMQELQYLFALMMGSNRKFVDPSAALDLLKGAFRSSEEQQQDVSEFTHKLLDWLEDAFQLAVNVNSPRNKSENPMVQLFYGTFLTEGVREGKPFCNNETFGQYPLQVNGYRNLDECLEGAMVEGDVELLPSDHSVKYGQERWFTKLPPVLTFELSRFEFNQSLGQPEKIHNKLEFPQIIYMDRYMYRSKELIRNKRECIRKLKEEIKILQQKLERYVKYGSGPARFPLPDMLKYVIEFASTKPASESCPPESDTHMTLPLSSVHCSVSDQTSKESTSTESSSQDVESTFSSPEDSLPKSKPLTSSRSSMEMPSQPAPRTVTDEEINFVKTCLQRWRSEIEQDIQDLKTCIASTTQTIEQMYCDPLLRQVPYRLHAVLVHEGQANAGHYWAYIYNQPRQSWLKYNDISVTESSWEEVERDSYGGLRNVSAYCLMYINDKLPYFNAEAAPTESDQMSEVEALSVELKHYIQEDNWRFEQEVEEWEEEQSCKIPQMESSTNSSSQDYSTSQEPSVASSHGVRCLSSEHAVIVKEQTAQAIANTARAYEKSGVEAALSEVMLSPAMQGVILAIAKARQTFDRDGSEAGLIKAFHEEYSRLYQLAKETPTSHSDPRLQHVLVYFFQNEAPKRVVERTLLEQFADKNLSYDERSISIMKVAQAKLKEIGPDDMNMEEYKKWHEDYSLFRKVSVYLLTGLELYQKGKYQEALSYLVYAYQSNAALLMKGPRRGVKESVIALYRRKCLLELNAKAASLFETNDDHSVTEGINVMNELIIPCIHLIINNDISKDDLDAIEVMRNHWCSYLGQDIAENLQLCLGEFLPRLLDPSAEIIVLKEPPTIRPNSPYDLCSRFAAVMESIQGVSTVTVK
USP30 inh: inhibitors of human USP30 deubiquitinase; AID 1645860; 47,000 tested, 5.3% active; inhibition, % at 25 µM; purified USP30, Ub-rhodamine cleavage fluorescence; Q70CQ3
Numbers without * were called inactive; nt = no result given. Only some compounds are listed: those with a hit (about 13% of all), similar ones and a draw of the others. Cut-off read from the data, not from the text of the source: active = inhibition above about 30%; inactive = the rest.

SMILES | USP17 inh | USP10 inh | USP8 inh | USP7 block | USP28 inh | USP30 inh
Cc1nn(-c2ccccc2)c(C)c1C(=O)OCC(=O)Nc1cccc2ccccc12 | -3.1 | 2.1 | 7.2 | -2.0 | -0.8 | 10.8
Cc1ccccc1NC(=O)Nc1ccccc1OCc1cc(=O)n2ccccc2n1 | 49.6* | 11.1 | 13.2 | 5.5 | 19.8 | 42.5*
O=C(COc1ccc2ccc(=O)oc2c1)c1ccc2c(c1)OCCO2 | 42.7* | -3.1 | 2.3 | -56.5 | -19.8 | -178.7
CC(=O)c1ccc(NC(=O)Cc2sc(C)nc2-c2ccc(C)cc2)cc1 | -4.6 | 1.5 | -24.7 | 2.1 | 39.0* | -3.3
CCC(=O)N1CCCc2ccc(NC(=O)c3ccccc3OC)cc21 | -8.4 | 2.9 | 0.7 | 1.9 | 11.4 | 8.6
O=C(Cc1ccc(S(=O)(=O)N2CCOCC2)s1)NCc1cccc(Cl)c1 | 6.2 | -6.4 | 40.2* | -30.4 | -36.4 | -260.2
CCN1CCN(c2ccc(C(=O)O)cc2NS(=O)(=O)c2ccc(C(C)C)cc2)CC1 | 6.9 | 1.3 | 81.4* | -14.8 | 1.8 | 0.2
Cc1cc(C(=O)NC2(O)C(=O)c3ccccc3C2=O)n(C)n1 | 94.1* | 37.9* | 81.9* | -96.4 | 22.8 | 35.9*
COc1ccc(-c2nn(-c3ccccc3)c3[nH]c(=O)c(CNCc4cccs4)cc23)cc1OC | -46.6 | -10.2 | 78.2* | 4.1 | -18.5 | -70.5
COC(=O)CC1CC23OC2(C(=O)c2c(O)cccc2C3=O)C(C)O1 (centres undefined) | 64.7* | -6.4 | -4.2 | -69.3 | 25.3 | -77.7
CCOc1ccc(S(=O)(=O)n2ccc(C)n2)c2ccccc12 | 12.3 | 4.4 | 7.5 | 4.2 | nt | nt
COc1ccc(NC(=O)CSc2nnc(Cc3cccc4ccccc34)n2C)cc1 | 2.4 | 2.2 | -25.9 | -26.5 | 59.9* | 6.6
CCCc1ccc(C(C)NC(=O)c2cnn3c(C(F)F)cc(-c4ccc(OC)cc4)nc23)cc1 (centres undefined) | 33.6* | 3.5 | 21.6 | 11.8 | 17.7 | 14.7
COc1ccc(NC(=O)CCC(=O)N(c2ccccc2)c2ccccc2)c(OC)c1 | 1.5 | -0.6 | 15.6 | -4.1 | 1.1 | 14.5
CN(CC(=O)Nc1nc(-c2ccc3c(c2)CCN3C(=O)C2CCCCC2)cs1)C1CCCCC1 | -17.0 | -5.5 | 6.3 | -21.7 | -15.5 | -55.8
COC(=O)c1cc(C#N)c(NCc2ccccc2)nc1C | 58.8* | 5.2 | 3.8 | -4.1 | 18.2 | 24.1
CN(C)CCNC(=O)c1nc(N2CCSCC2)c2cnn(C)c2n1 | -0.1 | 4.7 | -4.6 | 5.7 | -5.1 | -10.1
O=C(NCCc1ccc(F)cc1)c1cccc(N2C(=O)CCS2(=O)=O)c1 | 17.9 | 4.5 | 18.2 | -0.7 | 17.8 | 36.7*
O=C(NCCc1c[nH]c2ccccc12)c1noc2c1CCc1sccc1-2 | 31.9* | 7.7 | 9.0 | -2.8 | 22.4 | -55.1
O=C1CCSc2ccc(S(=O)(=O)Nc3ccccc3)cc2N1 | -6.4 | -1.0 | -0.5 | -9.2 | 4.8 | 7.4
Cc1ccc(NC(=O)c2cn(CC(O)c3ccc4c(c3)OCO4)nn2)cc1 (centres undefined) | 45.7* | 4.2 | 10.3 | 5.5 | 18.6 | 47.2*
CC1=C(c2ccc(C)c(C)c2)S(=O)(=O)NC1=NCC(=O)NCc1ccccc1 | 28.0 | 1.5 | -3.9 | 9.6 | nt | nt
Cc1c(OCc2ccccc2)noc1C1CCN(C(=O)CCN)CC1 | -18.7 | -0.2 | -88.0 | -10.3 | 41.0* | 7.2
C[C@@H]1CC[C@]2(C(=O)O)CC[C@]3(C)C(=CCC4[C@@]5(C)CC[C@H](O)C(C)(C)C5CC[C@]43C)C2[C@H]1C (some centres undefined) | 4.2 | 5.1 | 1.6 | 0.1 | 8.5 | 34.7*
COc1ccc(CCN(C)C(=O)COc2ncnc3ccccc23)cc1OC | nt | 1.1 | 22.9 | 6.6 | -181.9 | 32.1*
SMILES | USP17 inh | USP10 inh | USP8 inh | USP7 block | USP28 inh | USP30 inh
CC(OC(=O)c1ccc(N(C)C)cc1)C(=O)Nc1ccc(Cl)cn1 (centres undefined) | 4.4 | 3.1 | 6.2 | 4.5 | 2.6 | 2.9
Cc1ccc(CNC(=O)CCCn2c(=O)c3ccccc3n(CC(=O)Nc3cc(C)[nH]n3)c2=O)cc1 | 0.8 | 1.5 | 3.8 | -0.9 | 0.1 | 4.2
CCN1C(=O)[C@H]2CN(CCOC)C[C@H]2C12CCN(C(=O)c1cccnc1)CC2 | -14.4 | -1.4 | -73.3 | -1.6 | -10.1 | -11.8
COC(=O)c1cc(Br)c(NC(=O)c2ccco2)cc1OC | 39.5* | 0.8 | -0.6 | -1.4 | 16.8 | 19.7
CC1(c2ncc(CNC(=O)c3n[nH]c4c3CCCC4)cn2)CCCCO1 (centres undefined) | 9.8 | 2.2 | -1.1 | 7.5 | 12.3 | 31.6*
Cc1ccc2c(=O)c(C(=O)N3CCCC3)cn(CC(=O)Nc3ccc(F)cc3)c2n1 | -1.8 | -6.2 | 12.9 | -8.4 | 4.9 | -8.5
Cc1ccc(C(N)=O)c(OC(C)C(=O)N2CCCCCC2)c1 (centres undefined) | -0.4 | -0.1 | -0.9 | 1.0 | -8.4 | 9.5
COCCNC(=O)Cn1c(=O)n(Cc2ccc(C(=O)NCc3ccc(C)cc3)cc2)c(=O)c2ccccc21 | 77.2* | 26.9 | 19.1 | -13.6 | 84.5* | 90.3*
CCN1CCN(C(=O)c2ccc3c(c2)NC(=O)C2CCCCN32)CC1 (centres undefined) | -0.5 | -3.6 | -9.6 | 3.0 | -9.4 | -43.3
CCC1CN(S(=O)(=O)c2ccc3c(c2)NC(=O)CCS3)c2cc(C)ccc2O1 (centres undefined) | 19.6 | 3.2 | 1.2 | 0.0 | 13.3 | 43.4*
Cc1oc2nc[nH]c(=O)c2c1C(=O)Nc1ccc(Oc2ccccc2)cc1 | 5.0 | -4.0 | -10.7 | -43.6 | -31.4 | -185.0
O=C(Cn1c(COc2ccccc2)nc2ccccc21)NCC1CCCO1 (centres undefined) | 15.8 | 3.0 | 20.6 | 2.2 | 13.3 | 23.5
O=C(Nc1ccccc1-c1cnn(-c2ccccc2)c1)c1ccccc1Cl | nt | -1.3 | 18.1 | 2.8 | 20.1 | 41.0*
O=C(CN(CCC1=CCCCC1)S(=O)(=O)c1ccc(Cl)cc1)Nc1ccc(F)c(F)c1 | -7.2 | 7.9 | 7.7 | 2.8 | -9.7 | -15.9
O=C(Nc1ccc(F)cc1)c1ccc2c(c1)C1C3CCC(C3)C1C(c1ccccc1)N2 (centres undefined) | 2.1 | 11.5 | 7.9 | -17.6 | 2.9 | 31.7*
Cc1ccc2c(Sc3ccc(Cl)cc3)c(C(=O)N3CCC4(CC3)OCCO4)[nH]c2c1 | 14.1 | 7.0 | 1.2 | -10.4 | 32.1* | 19.5
COc1cccc(NC(=O)CCCSc2nc3ccccc3[nH]2)c1 | -4.6 | 2.9 | 2.7 | 5.4 | 36.9* | -6.6
CCn1c(=O)n(CC(=O)c2ccccc2F)c2c(C(N)=O)nc(-c3ccco3)nc21 | 25.6 | -5.5 | 24.5 | 13.6 | -1.2 | -105.8
CCOC(=O)COc1nc(-c2ccccc2)cc(-c2cccs2)c1C#N | -4.7 | 4.4 | 5.7 | 2.8 | -14.0 | -9.1
O=C(Cn1c(=O)n(Cc2ccccc2)c(=O)c2ncccc21)NCC1CCCO1 (centres undefined) | -2.7 | -4.7 | 4.3 | -3.1 | -9.0 | -8.9
CC(C)(C)C(=O)Cn1c(=O)n(-c2ccc(CC(=O)NC3CCCC3)cc2)c(=O)c2ccccc21 | -17.4 | 1.1 | -20.5 | -1.1 | -15.2 | -54.5
Cn1nc(C2CCCN(C(=O)CCc3ccccc3)C2)c2nccnc21 (centres undefined) | -15.0 | 0.3 | -0.3 | -1.6 | 2.1 | -4.4

Source: PubChem BioAssay (Buhrlage Lab, Dana-Farber Cancer Institute and Novartis Institutes for BioMedical Research (Cambridge, Mass))
